# ± gives the standard deviation.
# System: MILI (PIWIL2) piRISC loaded with L1MC piRNA (26 nt)
# Assay: pre-steady-state target cleavage rate (min^-1); guide: L1MC piRNA 5'p-UAACUAAAUACUAUGCAAGCUGUAGG; MIWI and MILI are mouse PIWI proteins and EfPiwi is from a freshwater sponge; tags in brackets are library labels; higher = faster piRNA-guided slicing of the target
# Conditions: auxiliary factor: 500 nM mouse GTSF1
# Method: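 Cleave-'n-Seq: a library of target RNAs (target site embedded in constant flanks, ACAGCATTCCGCGTTAGTGATATCCG... 5' flank; DNA-blocked outside the site) at 0.1 nM was incubated with 1 nM active mouse MILI or MIWI piRISC (synthetic 5'-monophosphorylated piRNA guide) with or without 500 nM mouse GTSF1 at 33 °C for 1 min to 16 h. Uncleaved targets were sequenced and normalised to non-target controls, and the pooled three trials were fitted to a burst-and-steady-state model to give the pre-steady-state cleavage rate (min^-1; k3 is constrained to at most 1e-4). Sequence is the target site only; target names encode pairing extent (gX:gY) and contiguous / 1-mismatch / 2-mismatch / bulge geometry. Fits with R² ≤ 0 are excluded.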
row,Sequence,pre-steady-state target cleavage rate
1,UCCUGGAACAGCUUGCAUAGUAUAUAGAUA,0.0877 ± 0.022
2,UCCUGGAUGUCGAACCAUAGUAUUCAGUUA,< 0.0001
3,UCCUGCAACAGCUUGCAUACUAUUUAGUUA,0.083 ± 0.011
4,UCCUGCUACAGCUUGGAUAGUAAUUAGUUA,0.204 ± 0.021
5,UCCUCCUAGUCCUUGCAUAGUAUUUAGUAA,0.102 ± 0.018
6,UCCUGCUCAGCUUGCAUAGUAUUUAGUUA,0.278 ± 0.014
7,UCCUGGAUCACCUUGCAUAGUAUUUUCAAA,0.0586 ± 0.021
8,UCCUGGAUGUCGAAGCAUAGUAGUUUAGUUA,0.00907 ± 0.0034
9,UCCUGGAUGACCUUGCAUUGUAUUUAGUUA,0.0617 ± 0.0098
10,UCCUGGAACAGCUUGCAUAGUAUUUAGUGUA,0.231 ± 0.018
11,UCCUCCUACAGGUUGCAUAGUAUUUACAAA,0.052 ± 0.014
12,UCCUGGAACAGCUUGCAUAGUAUUUAGUA,0.191 ± 0.02
13,UCCUGGAUCAGCUUGCAUUGUAUUUAGAAA,0.0362 ± 0.013
14,UCCUGGAUGUCCUUGUCAUAGUAUUUAGUUA,0.0189 ± 0.009
15,UCCUGCUACAGCUUGCAUAGUAUUCUAGUUA,0.26 ± 0.038
16,UCCUGGAUGUGGUUGCUUAGUAUUUAGUUA,0.107 ± 0.02
17,UCCUGGAUCAGCUUGGCAUAGUAUUUAGUUA,0.3 ± 0.061
18,UCCUGGUACAGCUAGCAUAGUAAUUAGUUA,0.236 ± 0.041
19,UCCUCCAACAGCUUGCAUAGUAUAUAGUUA,0.234 ± 0.027
20,UCCUCCAACAGCUUGCAAAGUAUUUAGUUA,0.155 ± 0.01
21,UCCUGGUACAGCUUGCAUAGAAUUUUGUUA,0.0466 ± 0.016
22,UCCUGGUACAGCUAGCAUAGUAUUUACUUA,0.0934 ± 0.023
23,UCCUGGAUCAGCUUGCAUAGUUUUAAGUUA,0.0366 ± 0.008
24,UCCUGGAUGUCCUUGCAUAGUAUAAAGUAA,0.0169 ± 0.0066
25,UCCUGGAUGAGCUUGCUUAGUAUAUAGUUA,0.103 ± 0.02
26,UCCUGGAUGACCUUGCAUAGUAAUUAGUUA,0.131 ± 0.027

# Same assay, conditions: auxiliary factor: none (no GTSF1)
row,Sequence,pre-steady-state target cleavage rate
1,UCCUGCAACAGCUUGCAUACUAUUUAGUUA,0.00386 ± 0.002
2,UCCUCCUAGUCCUUGCAUAGUAUUUAGUAA,0.0027 ± 0.0023
3,UCCUGCUCAGCUUGCAUAGUAUUUAGUUA,0.00716 ± 0.0018
4,UCCUGGAUGUCGAAGCAUAGUAGUUUAGUUA,0.00276 ± 0.0022
5,UCCUGGAUGACCUUGCAUUGUAUUUAGUUA,0.00446 ± 0.0029
6,UCCUGGAACAGCUUGCAUAGUAUUUAGUGUA,0.00523 ± 0.0026
7,UCCUGCUACAGCUUGCAUAGUAUUCUAGUUA,0.00709 ± 0.0024
8,UCCUGGAUGUGGUUGCUUAGUAUUUAGUUA,0.0132 ± 0.0037
9,UCCUGGAUCAGCUUGGCAUAGUAUUUAGUUA,0.00341 ± 0.0025
10,UCCUGGUACAGCUAGCAUAGUAAUUAGUUA,0.00483 ± 0.0027
11,UCCUCCAACAGCUUGCAUAGUAUAUAGUUA,0.0056 ± 0.0022
12,UCCUCCAACAGCUUGCAAAGUAUUUAGUUA,0.00656 ± 0.0019
13,UCCUGGAUCAGCUUGCAUAGUUUUAAGUUA,0.00531 ± 0.0024
14,UCCUGGAUGAGCUUGCUUAGUAUAUAGUUA,0.00937 ± 0.0029
